In publication PMC7862700, “An all-to-all approach to the identification of sequence-specific readers for epigenetic DNA modifications on cytosine”:

Columns and labels:
Assay in all cases: DAPPL (digital affinity profiling via proximity ligation, sequencing); 10 mM Tris-HCl pH 7.5, 50 mM NaCl, 1 mM DTT, 4% glycerol, room temperature, 30 min; GST-TFs on glutathione beads, 16-mer random dsDNA library, 0.1% formaldehyde crosslink after washing; high values mean tight binding
FLI1 = target: T1, FLI1 (Homo sapiens, UniProt Q01543 1-452); settings: protein: recombinant; tags: N-terminal GST; dsDNA, one strand shown
T1 sequence: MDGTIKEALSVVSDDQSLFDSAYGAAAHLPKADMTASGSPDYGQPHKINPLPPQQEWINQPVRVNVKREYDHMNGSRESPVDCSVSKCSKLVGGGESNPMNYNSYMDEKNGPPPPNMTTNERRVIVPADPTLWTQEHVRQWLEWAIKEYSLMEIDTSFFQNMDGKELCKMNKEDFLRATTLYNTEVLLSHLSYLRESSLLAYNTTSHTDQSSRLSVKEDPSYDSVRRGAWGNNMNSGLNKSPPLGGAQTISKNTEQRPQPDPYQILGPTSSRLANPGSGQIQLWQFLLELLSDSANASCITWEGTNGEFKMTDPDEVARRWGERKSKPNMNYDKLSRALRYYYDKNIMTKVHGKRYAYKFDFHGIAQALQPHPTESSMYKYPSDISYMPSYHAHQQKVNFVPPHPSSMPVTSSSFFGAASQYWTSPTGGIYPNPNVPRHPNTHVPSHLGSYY
In short: (§1)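 Human transcription factors were made in yeast as GST fusions, captured on glutathione beads and barcoded with DNA. With a tag-only sample included, the pool was incubated with 200 nmole of a random double-stranded 16-mer DNA library in Tris/NaCl/DTT/glycerol buffer at room temperature for 30 min, then crosslinked with 0.1% formaldehyde after washing, ligated by proximity, amplified and sequenced. For binding signal, each hexamer's read frequency for a factor is divided by its frequency for the tag-only sample.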

ELK1 = target: T2, ELK1 (Homo sapiens, UniProt P19419 1-428); settings: protein: recombinant; tags: N-terminal GST; dsDNA, one strand shown
T2 sequence: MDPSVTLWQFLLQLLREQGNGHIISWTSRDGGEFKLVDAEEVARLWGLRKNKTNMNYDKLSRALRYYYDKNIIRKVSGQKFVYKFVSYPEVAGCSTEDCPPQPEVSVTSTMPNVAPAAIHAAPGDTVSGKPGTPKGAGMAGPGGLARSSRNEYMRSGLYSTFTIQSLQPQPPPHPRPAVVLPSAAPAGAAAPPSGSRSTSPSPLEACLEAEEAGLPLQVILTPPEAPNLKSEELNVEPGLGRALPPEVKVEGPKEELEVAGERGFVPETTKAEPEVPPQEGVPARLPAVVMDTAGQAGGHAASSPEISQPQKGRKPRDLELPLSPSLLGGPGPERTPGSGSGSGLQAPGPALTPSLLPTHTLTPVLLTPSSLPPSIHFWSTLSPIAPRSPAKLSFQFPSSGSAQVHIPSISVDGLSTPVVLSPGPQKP
In short: as §1

GABPA = target: T3, GABPA (Homo sapiens, UniProt Q06546 1-454); settings: protein: recombinant; tags: N-terminal GST; dsDNA, one strand shown
T3 sequence: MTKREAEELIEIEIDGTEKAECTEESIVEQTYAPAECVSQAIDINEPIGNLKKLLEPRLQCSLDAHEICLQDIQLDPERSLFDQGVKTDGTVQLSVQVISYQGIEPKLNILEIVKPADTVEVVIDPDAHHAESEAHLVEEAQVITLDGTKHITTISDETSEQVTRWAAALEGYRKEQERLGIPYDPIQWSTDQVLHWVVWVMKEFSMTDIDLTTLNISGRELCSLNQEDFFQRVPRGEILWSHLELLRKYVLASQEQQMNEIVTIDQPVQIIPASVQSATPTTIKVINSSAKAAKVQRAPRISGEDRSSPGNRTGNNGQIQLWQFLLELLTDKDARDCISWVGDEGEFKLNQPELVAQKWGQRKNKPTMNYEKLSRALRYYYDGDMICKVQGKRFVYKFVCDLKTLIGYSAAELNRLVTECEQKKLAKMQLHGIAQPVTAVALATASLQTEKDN
In short: as §1

ERG = target: T4, ERG (Homo sapiens, UniProt P11308 1-479); settings: protein: recombinant; tags: N-terminal GST; dsDNA, one strand shown
T4 sequence: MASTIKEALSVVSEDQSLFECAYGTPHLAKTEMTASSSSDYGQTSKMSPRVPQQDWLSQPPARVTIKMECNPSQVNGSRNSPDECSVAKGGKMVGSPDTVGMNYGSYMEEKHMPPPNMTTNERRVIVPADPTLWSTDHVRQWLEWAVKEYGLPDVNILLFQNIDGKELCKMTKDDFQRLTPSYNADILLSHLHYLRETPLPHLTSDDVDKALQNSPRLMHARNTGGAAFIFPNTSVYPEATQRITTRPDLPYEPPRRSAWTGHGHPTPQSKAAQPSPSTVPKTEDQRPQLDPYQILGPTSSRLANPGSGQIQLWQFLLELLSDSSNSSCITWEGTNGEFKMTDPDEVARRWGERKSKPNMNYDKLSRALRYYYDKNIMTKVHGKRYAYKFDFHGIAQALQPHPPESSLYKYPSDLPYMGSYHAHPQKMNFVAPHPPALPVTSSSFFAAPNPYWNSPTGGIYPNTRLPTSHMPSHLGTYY
In short: as §1

ELF1 = ELF1 (Homo sapiens, UniProt P32519 1-619); settings: protein: recombinant; tags: N-terminal GST; dsDNA, one strand shown
In short: as §1

EHF = target: T5, EHF (Homo sapiens, UniProt Q9NZC4 1-300); settings: protein: recombinant; tags: N-terminal GST; dsDNA, one strand shown
T5 sequence: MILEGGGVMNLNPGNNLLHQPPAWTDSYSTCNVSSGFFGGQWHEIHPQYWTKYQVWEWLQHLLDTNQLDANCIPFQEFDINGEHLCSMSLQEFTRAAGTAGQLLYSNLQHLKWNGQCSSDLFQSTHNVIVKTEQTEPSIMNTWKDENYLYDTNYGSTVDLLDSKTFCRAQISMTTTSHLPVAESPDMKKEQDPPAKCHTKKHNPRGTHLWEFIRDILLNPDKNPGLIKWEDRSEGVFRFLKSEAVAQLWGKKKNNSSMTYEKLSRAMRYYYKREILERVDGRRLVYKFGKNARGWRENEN
In short: as §1

SPI1 = SPI1 (Homo sapiens, UniProt P17947 1-270); settings: protein: recombinant; tags: N-terminal GST; dsDNA, one strand shown
In short: as §1

SPIB = SPIB (Homo sapiens, UniProt Q01892 1-262); settings: protein: recombinant; tags: N-terminal GST; dsDNA, one strand shown
In short: as §1

ELK3 = target: T6, ELK3 (Homo sapiens, UniProt P41970 1-407); settings: protein: recombinant; tags: N-terminal GST; dsDNA, one strand shown
T6 sequence: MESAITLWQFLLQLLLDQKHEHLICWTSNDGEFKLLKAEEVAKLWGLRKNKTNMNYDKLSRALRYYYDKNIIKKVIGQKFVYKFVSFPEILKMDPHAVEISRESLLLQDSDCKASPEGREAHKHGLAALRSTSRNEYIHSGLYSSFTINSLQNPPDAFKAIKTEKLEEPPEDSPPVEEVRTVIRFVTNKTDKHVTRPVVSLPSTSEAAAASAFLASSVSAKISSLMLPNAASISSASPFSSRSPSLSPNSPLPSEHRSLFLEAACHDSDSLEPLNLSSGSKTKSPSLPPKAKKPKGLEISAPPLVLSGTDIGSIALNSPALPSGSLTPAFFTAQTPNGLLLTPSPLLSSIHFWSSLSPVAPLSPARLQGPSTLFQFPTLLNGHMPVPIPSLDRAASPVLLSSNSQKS
In short: as §1

FEV = target: T7, FEV (Homo sapiens, UniProt Q99581 1-238); settings: protein: recombinant; tags: N-terminal GST; dsDNA, one strand shown
T7 sequence: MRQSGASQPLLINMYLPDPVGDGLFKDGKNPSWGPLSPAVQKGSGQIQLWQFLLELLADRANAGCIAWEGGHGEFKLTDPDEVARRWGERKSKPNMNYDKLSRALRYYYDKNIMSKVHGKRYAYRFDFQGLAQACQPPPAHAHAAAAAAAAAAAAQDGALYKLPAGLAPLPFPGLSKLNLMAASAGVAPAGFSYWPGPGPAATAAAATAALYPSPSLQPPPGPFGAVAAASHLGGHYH
In short: as §1

ETV5 = ETV5 (Homo sapiens, UniProt P41161 1-510); settings: protein: recombinant; tags: N-terminal GST; dsDNA, one strand shown
In short: as §1

HSF1 = HSF1 (Homo sapiens, UniProt Q00613 1-529); settings: protein: recombinant; tags: N-terminal GST; chain copies: 3; dsDNA, one strand shown
In short: as §1

SPIC = target: T8, SPIC (Homo sapiens, UniProt Q8N5J4 1-248); settings: protein: recombinant; tags: N-terminal GST; dsDNA, one strand shown
T8 sequence: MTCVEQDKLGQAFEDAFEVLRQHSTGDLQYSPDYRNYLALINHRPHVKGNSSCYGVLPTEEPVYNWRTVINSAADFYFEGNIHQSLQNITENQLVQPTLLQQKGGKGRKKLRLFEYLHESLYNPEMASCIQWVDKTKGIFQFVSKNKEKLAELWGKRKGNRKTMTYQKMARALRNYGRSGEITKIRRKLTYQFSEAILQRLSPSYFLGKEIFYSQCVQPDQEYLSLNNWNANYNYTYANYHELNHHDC
In short: as §1

ELF4 = ELF4 (Homo sapiens, UniProt Q99607 1-663); settings: protein: recombinant; tags: N-terminal GST; dsDNA, one strand shown
In short: as §1

ELK4 = target: T9, ELK4 (Homo sapiens, UniProt P28324-2 1-405); settings: protein: recombinant; tags: N-terminal GST; dsDNA, one strand shown
T9 sequence: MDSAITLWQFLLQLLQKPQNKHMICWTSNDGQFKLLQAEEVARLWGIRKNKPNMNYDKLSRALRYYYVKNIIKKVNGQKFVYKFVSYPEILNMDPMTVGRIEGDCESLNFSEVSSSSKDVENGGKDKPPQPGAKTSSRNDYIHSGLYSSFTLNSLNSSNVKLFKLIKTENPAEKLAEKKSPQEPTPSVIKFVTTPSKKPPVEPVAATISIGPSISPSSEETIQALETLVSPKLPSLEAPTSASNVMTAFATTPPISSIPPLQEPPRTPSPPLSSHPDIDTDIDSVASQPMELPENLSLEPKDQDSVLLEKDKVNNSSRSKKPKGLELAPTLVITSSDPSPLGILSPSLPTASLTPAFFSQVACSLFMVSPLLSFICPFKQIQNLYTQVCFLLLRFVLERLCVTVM
In short: as §1

ETV2 = target: T10, ETV2 (Homo sapiens, UniProt O00321 1-342); settings: protein: recombinant; tags: N-terminal GST; dsDNA, one strand shown
T10 sequence: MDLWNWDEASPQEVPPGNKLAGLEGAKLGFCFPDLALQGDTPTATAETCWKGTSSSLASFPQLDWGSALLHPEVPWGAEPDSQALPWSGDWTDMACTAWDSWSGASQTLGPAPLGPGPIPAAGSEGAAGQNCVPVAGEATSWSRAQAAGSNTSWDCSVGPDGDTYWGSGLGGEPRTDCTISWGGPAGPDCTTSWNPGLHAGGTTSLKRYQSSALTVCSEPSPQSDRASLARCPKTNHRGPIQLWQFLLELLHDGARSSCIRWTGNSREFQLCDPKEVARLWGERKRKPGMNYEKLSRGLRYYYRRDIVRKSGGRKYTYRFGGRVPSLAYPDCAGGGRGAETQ
In short: as §1

ELF3 = target: T11, ELF3 (Homo sapiens, UniProt P78545 1-371); settings: protein: recombinant; tags: N-terminal GST; dsDNA, one strand shown
T11 sequence: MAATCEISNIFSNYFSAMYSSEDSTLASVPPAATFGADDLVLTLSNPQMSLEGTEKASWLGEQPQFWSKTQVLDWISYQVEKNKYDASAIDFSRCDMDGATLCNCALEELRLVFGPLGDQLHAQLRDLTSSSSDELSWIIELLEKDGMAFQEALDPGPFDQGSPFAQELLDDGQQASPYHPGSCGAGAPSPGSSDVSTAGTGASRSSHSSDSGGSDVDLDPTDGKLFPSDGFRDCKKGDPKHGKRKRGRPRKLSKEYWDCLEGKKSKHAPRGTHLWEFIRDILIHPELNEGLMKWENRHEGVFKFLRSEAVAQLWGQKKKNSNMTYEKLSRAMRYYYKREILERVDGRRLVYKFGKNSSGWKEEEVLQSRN
In short: as §1

CRX = CRX (Homo sapiens, UniProt O43186 1-299); settings: protein: recombinant; tags: N-terminal GST; dsDNA, one strand shown
In short: as §1

ETV1 = ETV1 (Homo sapiens, UniProt P50549 1-477); settings: protein: recombinant; tags: N-terminal GST; dsDNA, one strand shown
In short: as §1

Chain of ELF4 (Q99607 whole entry): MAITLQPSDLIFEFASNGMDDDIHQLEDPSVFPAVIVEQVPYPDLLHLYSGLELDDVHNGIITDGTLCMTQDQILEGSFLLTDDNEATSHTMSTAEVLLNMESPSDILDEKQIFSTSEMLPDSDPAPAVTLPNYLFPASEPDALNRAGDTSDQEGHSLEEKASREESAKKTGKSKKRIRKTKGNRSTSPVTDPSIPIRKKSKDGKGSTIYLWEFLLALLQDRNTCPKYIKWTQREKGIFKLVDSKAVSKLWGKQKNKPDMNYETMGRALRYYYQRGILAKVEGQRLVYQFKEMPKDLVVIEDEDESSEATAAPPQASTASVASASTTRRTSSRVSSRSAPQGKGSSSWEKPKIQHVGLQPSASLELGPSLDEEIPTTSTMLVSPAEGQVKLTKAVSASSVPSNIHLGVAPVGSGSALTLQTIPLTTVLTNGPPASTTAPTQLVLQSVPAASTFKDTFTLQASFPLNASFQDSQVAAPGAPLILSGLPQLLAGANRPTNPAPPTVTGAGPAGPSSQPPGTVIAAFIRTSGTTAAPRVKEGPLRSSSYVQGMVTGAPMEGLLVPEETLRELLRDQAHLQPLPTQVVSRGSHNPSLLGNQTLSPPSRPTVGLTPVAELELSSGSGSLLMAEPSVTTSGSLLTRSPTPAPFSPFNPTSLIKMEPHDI
Chain of CRX (O43186 whole entry): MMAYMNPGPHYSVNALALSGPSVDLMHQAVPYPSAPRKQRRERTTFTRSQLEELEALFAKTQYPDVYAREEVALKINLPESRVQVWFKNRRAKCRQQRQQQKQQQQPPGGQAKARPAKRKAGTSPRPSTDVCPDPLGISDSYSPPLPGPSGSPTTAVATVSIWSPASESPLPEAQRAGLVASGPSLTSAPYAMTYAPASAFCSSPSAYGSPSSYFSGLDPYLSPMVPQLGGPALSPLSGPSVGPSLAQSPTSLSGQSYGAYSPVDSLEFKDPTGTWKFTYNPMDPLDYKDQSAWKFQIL
Chain of HSF1 (Q00613 whole entry): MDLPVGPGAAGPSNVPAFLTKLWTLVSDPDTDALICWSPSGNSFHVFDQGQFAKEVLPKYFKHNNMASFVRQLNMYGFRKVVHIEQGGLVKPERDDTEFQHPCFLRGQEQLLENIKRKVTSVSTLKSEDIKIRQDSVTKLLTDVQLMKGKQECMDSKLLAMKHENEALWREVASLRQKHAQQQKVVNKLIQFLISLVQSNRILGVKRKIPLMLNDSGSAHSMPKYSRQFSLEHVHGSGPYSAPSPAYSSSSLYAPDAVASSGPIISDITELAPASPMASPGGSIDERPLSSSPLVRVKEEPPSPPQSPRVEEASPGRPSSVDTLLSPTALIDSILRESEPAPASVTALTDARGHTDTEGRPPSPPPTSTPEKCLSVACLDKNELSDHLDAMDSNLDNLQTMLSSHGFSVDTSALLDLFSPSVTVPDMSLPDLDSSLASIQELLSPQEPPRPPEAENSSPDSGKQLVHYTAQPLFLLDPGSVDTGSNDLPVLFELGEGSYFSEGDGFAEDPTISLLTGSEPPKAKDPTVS
Chain of ETV1 (P50549 whole entry): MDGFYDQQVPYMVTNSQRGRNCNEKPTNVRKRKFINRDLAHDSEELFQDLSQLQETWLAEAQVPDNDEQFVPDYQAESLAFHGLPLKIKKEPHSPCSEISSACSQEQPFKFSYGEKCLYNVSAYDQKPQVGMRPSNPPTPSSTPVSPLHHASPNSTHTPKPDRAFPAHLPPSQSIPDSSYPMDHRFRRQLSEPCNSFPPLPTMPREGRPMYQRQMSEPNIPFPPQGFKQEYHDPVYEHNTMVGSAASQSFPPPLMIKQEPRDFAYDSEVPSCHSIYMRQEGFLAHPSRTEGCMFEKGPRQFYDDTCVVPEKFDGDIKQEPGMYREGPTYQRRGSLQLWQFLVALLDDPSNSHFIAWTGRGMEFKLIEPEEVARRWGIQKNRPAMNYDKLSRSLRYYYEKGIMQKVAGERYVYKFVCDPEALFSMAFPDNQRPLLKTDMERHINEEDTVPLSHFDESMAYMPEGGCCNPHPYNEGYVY
Chain of ETV5 (P41161 whole entry): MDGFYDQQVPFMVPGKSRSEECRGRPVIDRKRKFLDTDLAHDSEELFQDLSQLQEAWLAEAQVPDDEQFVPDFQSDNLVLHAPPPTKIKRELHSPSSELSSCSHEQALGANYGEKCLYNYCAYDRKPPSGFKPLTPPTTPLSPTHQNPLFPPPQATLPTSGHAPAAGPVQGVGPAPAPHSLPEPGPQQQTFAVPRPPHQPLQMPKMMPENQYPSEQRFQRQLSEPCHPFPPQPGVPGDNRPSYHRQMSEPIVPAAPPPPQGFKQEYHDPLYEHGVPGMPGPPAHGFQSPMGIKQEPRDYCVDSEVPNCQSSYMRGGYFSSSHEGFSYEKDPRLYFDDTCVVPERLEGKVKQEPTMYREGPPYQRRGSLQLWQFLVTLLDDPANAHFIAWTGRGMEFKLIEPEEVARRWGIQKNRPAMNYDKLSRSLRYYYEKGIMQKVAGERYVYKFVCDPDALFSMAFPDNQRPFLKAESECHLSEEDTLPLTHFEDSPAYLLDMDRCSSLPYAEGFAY
Chain of SPIB (Q01892 whole entry): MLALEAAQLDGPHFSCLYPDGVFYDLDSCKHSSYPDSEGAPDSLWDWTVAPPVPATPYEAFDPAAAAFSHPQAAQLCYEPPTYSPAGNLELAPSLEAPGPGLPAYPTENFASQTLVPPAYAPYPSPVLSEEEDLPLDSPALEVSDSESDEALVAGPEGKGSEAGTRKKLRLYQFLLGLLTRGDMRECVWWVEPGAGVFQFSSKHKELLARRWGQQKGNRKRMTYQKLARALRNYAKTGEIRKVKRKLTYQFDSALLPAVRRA
Chain of ELF1 (P32519 whole entry): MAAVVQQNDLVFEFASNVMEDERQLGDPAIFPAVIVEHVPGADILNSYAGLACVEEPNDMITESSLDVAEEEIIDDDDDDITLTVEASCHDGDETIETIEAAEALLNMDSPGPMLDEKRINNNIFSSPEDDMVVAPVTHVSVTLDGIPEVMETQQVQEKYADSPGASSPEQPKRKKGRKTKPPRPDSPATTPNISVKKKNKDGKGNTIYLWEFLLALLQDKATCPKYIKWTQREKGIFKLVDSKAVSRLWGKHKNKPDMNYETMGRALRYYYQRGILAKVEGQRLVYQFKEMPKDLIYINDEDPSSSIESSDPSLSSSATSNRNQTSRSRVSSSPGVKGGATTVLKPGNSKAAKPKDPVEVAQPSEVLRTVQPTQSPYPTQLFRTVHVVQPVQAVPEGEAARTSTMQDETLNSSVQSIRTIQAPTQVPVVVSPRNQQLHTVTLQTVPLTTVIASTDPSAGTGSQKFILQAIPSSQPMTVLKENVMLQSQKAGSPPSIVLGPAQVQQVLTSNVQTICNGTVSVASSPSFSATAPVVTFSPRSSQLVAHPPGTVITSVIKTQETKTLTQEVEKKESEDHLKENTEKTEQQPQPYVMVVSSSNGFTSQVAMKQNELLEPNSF

ATGATT
binding signal (FLI1): 1.22 fold enrichment (6-mer frequency, TF over GST control) | binding signal (ELK1): 1.25 fold enrichment (6-mer frequency, TF over GST control) | binding signal (GABPA): 1.37 fold enrichment (6-mer frequency, TF over GST control) | binding signal (ERG): 1.21 fold enrichment (6-mer frequency, TF over GST control) | binding signal (ELF1): 1.21 fold enrichment (6-mer frequency, TF over GST control) | binding signal (EHF): 1.22 fold enrichment (6-mer frequency, TF over GST control) | binding signal (SPI1): 1.17 fold enrichment (6-mer frequency, TF over GST control) | binding signal (SPIB): 1.22 fold enrichment (6-mer frequency, TF over GST control) | binding signal (ELK3): 1.09 fold enrichment (6-mer frequency, TF over GST control) | binding signal (FEV): 1.15 fold enrichment (6-mer frequency, TF over GST control) | binding signal (ETV5): 1.18 fold enrichment (6-mer frequency, TF over GST control) | binding signal (HSF1): 1.33 fold enrichment (6-mer frequency, TF over GST control) | binding signal (SPIC): 1.17 fold enrichment (6-mer frequency, TF over GST control) | binding signal (ELF4): 1.12 fold enrichment (6-mer frequency, TF over GST control) | binding signal (ELK4): 1.21 fold enrichment (6-mer frequency, TF over GST control) | binding signal (ETV2): 1.26 fold enrichment (6-mer frequency, TF over GST control) | binding signal (ELF3): 1.12 fold enrichment (6-mer frequency, TF over GST control) | binding signal (CRX): 1.58 fold enrichment (6-mer frequency, TF over GST control) | binding signal (ETV1): 1.19 fold enrichment (6-mer frequency, TF over GST control)
